The record followed here is PubChem BioAssay (EPA / NIEHS).

Active and inactive are the calls of the source. The calls were made as follows: active = hit-call score of the fitted dose curve at least 0.9, where 1 is the maximum; inactive = score below 0.9.

This test can be described thus: ATG_GRE_CIS: Attagene CIS-FACTORIAL HepG2 Assay for human Glucocorticoid Response Elements (GRE) (AID 2282947). The settings on record: HepG2 GRE cis-reporter, Attagene multiplex mRNA; actives raise or lower the signal. How it is done: ATG_CIS is a cell-based, multiplexed-readout assay that uses HepG2, a human liver cell line, with measurements taken at 24 hours after chemical dosing in a 24-well plate.ATG_GRE_CIS is one of 52 assay component(s) measured or calculated from the ATG_CIS assay. It is designed to make measurements of mRNA induction, a form of inducible reporter, as detected with fluorescence intensity signals by Reverse transcription polymerase chain reaction (RT-PCR) and Capillary electrophoresis technology.Data from the assay component ATG_GRE_CIS was analyzed into 1 assay endpoint. This assay endpoint, ATG_GRE_CIS, was analyzed with bidirectional fitting relative to DMSO as the negative control and baseline of activity. Using a type of inducible reporter, measures of mRNA for gain or loss-of-signal activity can be used to understand the reporter gene at the transcription factor-level as they relate to the gene NR3C1. Furthermore, this assay endpoint can be referred to as a primary readout, because this assay has produced multiple assay endpoints where this one serves a reporter gene function. To generalize the intended target to other relatable targets, this assay endpoint is annotated to the nuclear receptor intended target family, where the subfamily is steroidal.
Human liver HepG2 cells are transiently transfected with multiple reporter transcription units (MRTUs) in 6-well plates using FuGene 6 reagent (Roche; 3 ml FuGene/1 mg DNA). The MRTU constructs are regulated by a cis-regulating element (promoter). […] A major difference between the CIS and TRANS system is that in CIS activities of endogenous TFs are measured, whereas the TRANS assay evaluates changes in activities of exogenous, chimeric NR-Gal4 proteins. […] At the end of 24 hour incubation, total RNA was isolated using TriZol reagent (Invitrogen). The isolated RNA is then reverse-transcribed using oligo(dT) primer and Mo-MLV reverse transcriptase (Invitrogen) with DNAse I (Ambion) treatment for 30 min. The one-tenth of the produced cDNA was amplified by PCR using Taq DNA polymerase (Invitrogen) and two reporter sequence-specific primers. The PCR products were fluorescently labeled by primer extension with 6-arboxyfluorescein (6-FAM) 5'-labeled reporter sequence-specific primer (2 min at 95 C, 20 s at 68 C and 10 min at 72 C) and these products were digested with 5U of HpaI (New England Biolabs) for 2h at 37 C. The fragments were purified using Qiaquick PCR columns (Qiagen), analyzed on an ABI 3130xL genetic analyzer (Applied Biosystems) with peak positions identified by using a set of X-rhodamine (ROX)-labeled MapMarker1000 molecular weight standards (BioVentures). The raw capillary electrophoresis data was processed using Attagraph software (Attagene).
For `O=[Si]=O`, the outcome was inactive.
On to `CCCCCCCCCCCCCCOS(=O)(=O)O`, for which the compound was classed as inactive.
In the case of `CS(=O)(=O)c1ccc([C@@H](C[C@H]2CCC(=O)C2)C(=O)Nc2cnccn2)cc1Cl` it was “inactive”.
For `C=CCc1ccc(OC)c(OC)c1`, the compound was called inactive.
In the case of `O=C(O)CN(CC(=O)O)CC(=O)O` it was “inactive”; in that of `O=C1CCCCC1`, “inactive”; in that of `CC(=O)[C@@]1(O)CC[C@H]2[C@@H]3CCC4=CC(=O)CC[C@]4(C)[C@H]3CC[C@@]21C`, “inactive”.
In the case of `CN(C)C(=O)NC1(c2ccccc2)CCN(CCC[C@]2(c3ccc(Cl)c(Cl)c3)CCCN(C(=O)c3ccccc3)C2)CC1` it was “inactive”.
For the compound `CN(C)CCCN1c2ccccc2Sc2ccc(Cl)cc21`, the outcome was inactive.
Regarding `O=Cc1ccccc1C=O`, the result was inactive.
In the case of `NC(=Nc1ccccc1)Nc1ccccc1` it was “inactive”.
The entry for `CC(C)c1cccc(C(C)C)c1NC(=O)NS(=O)(=O)c1cc(C(C)(C)O)co1` is “inactive”; for `O=C1c2c(O)cccc2Cc2cccc(O)c21` it is “inactive”.
The entry for `CCc1cc(C2=C(C(=O)O)N(c3ccccc3C(F)(F)F)S(=O)(=O)c3ccccc32)cc2c1OCO2` is “inactive”; for `CCCCCCCCCC[N+](C)(C)[O-]` it is “inactive”; for `CCCCC(CC)COP(=O)(OCC(CC)CCCC)OCC(CC)CCCC` (stereo not given) it is “inactive”.
`Oc1ccccc1O`: the compound was classed as inactive.
Regarding `CCOCCOCCO`, the outcome was inactive.
As to `CC(C)OC(=O)C(C)(C)Oc1ccc(C(=O)c2ccc(Cl)cc2)cc1`, the compound was classed as inactive.
The entry for `COC(=O)[C@H]1[C@H]2C[C@@H]3c4[nH]c5cc(OC)ccc5c4CCN3C[C@H]2C[C@@H](OC(=O)c2cc(OC)c(OC)c(OC)c2)[C@@H]1OC` is “inactive”; for `CC(=O)S[C@H](C(=O)N[C@H]1Cc2ccccc2[C@H]2CCC[C@@H](C(=O)O)N2C1=O)C(C)C` it is “inactive”.
In the case of `Oc1ccc(O)cc1` it was “inactive”; in that of `CC(C)NCC(O)c1ccc(O)c(O)c1` (stereo not given), “inactive”; in that of `C#CC(O)C(CC)CCCC` (stereo not given), “inactive”.
The entry for `OCC(CO)n1cnc(-c2ccc(F)cc2)c1-c1ccnc(Oc2ccccc2)n1` is “inactive”; for `CCN(CC)CCOc1ccc(C(=C(Cl)c2ccccc2)c2ccccc2)cc1` it is “inactive”; for `Nc1nc(=S)c2[nH]cnc2[nH]1` it is “inactive”.
On to `CCCC(=O)O`, for which the compound was called inactive.
In the case of `CC(=O)OC1CC(C)OC(C)O1` (stereo not given) it was “inactive”; in that of `CCCCc1nc2cccnc2n1Cc1ccc(-c2ccccc2-c2nnn[nH]2)cc1`, “inactive”; in that of `Cc1ccc(-c2cc(C(F)(F)F)nn2-c2ccc(S(N)(=O)=O)cc2)cc1`, “inactive”.
The entry for `Cc1cc(SC2=C(O)C[C@@](CCc3ccc(N)cc3)(C(C)C)OC2=O)c(C(C)(C)C)cc1CO` is “inactive”; for `CC(N)=O` it is “inactive”; for `COc1ccc(C(=O)Nc2nc3ccccc3c(NCc3ccccc3)c2C#N)cc1` it is “inactive”.
In the case of `CCc1nc(N)nc(N)c1-c1ccc(Cl)cc1` it was “inactive”.
Turning to `O=C(NS(=O)(=O)/C=C/c1cccs1)c1ccc(F)cc1Br`, the outcome was inactive.
The entry for `CC1=C(C)S(=O)(=O)CCS1(=O)=O` is “inactive”; for `CCCCCCCCCCCCCCCCO` it is “inactive”; for `CC1(C)C(=O)NC(=O)N1CO` it is “inactive”.
On to `CCCCCCC(CCCCCCCCCCC(=O)OCC(COC(C)=O)OC(C)=O)OC(C)=O` (stereo not given), for which the outcome was inactive.
